Compound activity: PubChem, several laboratories
FBA Mtb inh: Mtb fructose-bisphosphate aldolase inhibition; P9WQA3; purified M. tuberculosis FBA, fluorescence read-out; inhibition, % at 1 µM; 360,000 tested, 2.3% active; in the data active = inhibition above about 27%;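 also: 0% = vehicle and 100% = reference inhibitor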
Target sequence (P9WQA3 whole entry, looked up): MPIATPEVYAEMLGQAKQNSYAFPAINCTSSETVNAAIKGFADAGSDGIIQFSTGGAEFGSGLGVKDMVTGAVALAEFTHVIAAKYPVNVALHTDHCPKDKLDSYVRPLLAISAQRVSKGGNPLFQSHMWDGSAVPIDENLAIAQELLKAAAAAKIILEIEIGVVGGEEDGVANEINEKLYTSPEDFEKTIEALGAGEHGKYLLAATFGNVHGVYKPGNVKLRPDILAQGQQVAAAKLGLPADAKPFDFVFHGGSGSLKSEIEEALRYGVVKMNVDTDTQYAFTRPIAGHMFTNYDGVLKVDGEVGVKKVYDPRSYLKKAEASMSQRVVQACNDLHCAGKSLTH
Mtb bLac sens: beta-lactam sensitization of Mtb H37Rv. M. tuberculosis H37Rv growth with meropenem, percent inhibition. inhibition, % at 25 µM. AID 434955. 330,000 tested, 0.27% active; call rule not given here;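 also: growth measured after seven days incubation then overnight dye step; 0% = bacteria only wells and 100% = bacteria with antibiotic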
Mtb hypoxia inh: reduces hypoxia-regulated biosensor signal in M. tuberculosis; M. tuberculosis hypoxia-regulated fluorescent reporter, fluorescence; fluorescence inhibition, % (concentration not given with the values); 300,000 tested, 0.1% active; AID 1159583; in the data active = fluorescence inhibition mostly above about 23%, no sharp cut-off; inactive = mostly below about 17%
GDH-TPI counter: inhibits GDH-TPI coupling enzymes, artifact for Mtb FBA screen. GDH-TPI coupled enzyme counterscreen, NADH absorbance. inhibition, % at 4.8 µM. 360,000 tested, 1.2% active. AID 588335; in the data active = inhibition above about 30%;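 also: 0% = DMSO wells and 100% = wells lacking the enzyme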
VHR inh abs: inhibitors of human VHR1 phosphatase (DUSP3) | P51452 | recombinant VHR phosphatase, pNPP absorbance | inhibition, % at 13.3 µM | 290,000 tested, 0.52% active; in the data active = inhibition above about 50%
Numbers without * were called inactive. A selection: hits, their analogues and other compounds. The true share with any hit is near 3.6%.

How did COc1ccc(NC(=O)Nc2cccc3c2OC(CN(C)S(=O)(=O)c2ccccc2)C(C)CN(C(C)CO)C3=O)cc1 (configuration not stated) do in these assays?
Mtb hypoxia inh: 13.0

What do the screens show for `CCc1cccc(NC(=O)C2CCN(c3ncnc4sc(C)c(C)c34)CC2)c1`?
FBA Mtb inh: 2.8; Mtb bLac sens: 38.2; Mtb hypoxia inh: 6.0; GDH-TPI counter: -3.5

Results for CC1(C)Cc2c(C#N)c(N3CCN(C(=O)c4ccccc4)CC3)nc(Cc3ccccc3)c2CO1 ?
FBA Mtb inh: 1.5; Mtb bLac sens: 74.9; GDH-TPI counter: 3.9; VHR inh abs: 18.7

Results for c1coc(-c2nnc3n2C2(CCCC2)Cc2ccccc2-3)c1 ?
FBA Mtb inh: 6.3; Mtb bLac sens: 6.0; Mtb hypoxia inh: 4.5; GDH-TPI counter: 10.7; VHR inh abs: 8.3

Results for Nc1ccc2c(c1)C/C(=C/c1ccco1)C2=O ?
FBA Mtb inh: 0.5; Mtb bLac sens: 4.0; Mtb hypoxia inh: 3.3; GDH-TPI counter: 11.6; VHR inh abs: 71.8*

What do the screens show for `O=S1(=O)CCOCC(CC2CCCCC2)N1Cc1ccccc1Br` (configuration not stated)?
Mtb hypoxia inh: -1.7

How did CCCn1nnc(NC(=S)NC(=O)c2ccc(-c3ccc(Br)cc3)o2)n1 do in these assays?
FBA Mtb inh: 4.0; Mtb bLac sens: 97.4; Mtb hypoxia inh: -0.1; GDH-TPI counter: 34.6*; VHR inh abs: 4.9

What do the screens show for `Cc1cc(N/C=C\c2nnnn2-c2ccccc2)no1`?
FBA Mtb inh: -2.6; Mtb bLac sens: 1.8; Mtb hypoxia inh: -4.9; GDH-TPI counter: 1.5; VHR inh abs: -5.7

Results for CCOC(=O)c1cnc2c(C(=O)OCC)cnn2c1N ?
FBA Mtb inh: 6.4; Mtb bLac sens: 0.4; Mtb hypoxia inh: -10.0; GDH-TPI counter: -7.6; VHR inh abs: -2.7

How did Cc1cc(C(F)(F)F)c(C#N)c(=O)[nH]1 do in these assays?
FBA Mtb inh: 136.7*; Mtb bLac sens: 15.8; GDH-TPI counter: 15.2; VHR inh abs: 8.8

Results for CCC(CC)NC(=O)CON=Cc1ccccc1OC(F)F ?
Mtb hypoxia inh: 4.3

What do the screens show for `CCc1ccc(/C=N/NC(=O)c2c[nH]c3ccccc23)s1`?
FBA Mtb inh: 2.9; Mtb bLac sens: 2.2; GDH-TPI counter: 49.6*; VHR inh abs: -5.3

Results for O=C(CSc1ccccc1C(=O)N1CCCCC1)NCC1CCCCC1 ?
FBA Mtb inh: -5.0; Mtb bLac sens: -27.4; Mtb hypoxia inh: 6.8; GDH-TPI counter: -7.6; VHR inh abs: 6.2

How did O=C(O)c1ccc(N=c2oc3cc(O)ccc3cc2C(=O)NCc2ccccc2)cc1 do in these assays?
FBA Mtb inh: active; Mtb bLac sens: 4.6; Mtb hypoxia inh: 9.5; GDH-TPI counter: 13.3; VHR inh abs: 2.5

Results for Cc1cc(-c2nc3ncccc3o2)ccc1N ?
FBA Mtb inh: active; Mtb bLac sens: -9.6; GDH-TPI counter: 45.4*; VHR inh abs: -8.8

How did Cc1[nH]c2ccccc2c1/C=N/NC(=O)c1cc(C(C)C)[nH]n1 do in these assays?
FBA Mtb inh: 1.9; Mtb bLac sens: -1.3; GDH-TPI counter: 47.3*; VHR inh abs: 32.6

What do the screens show for `CCOCCCNC(=O)/C(C#N)=C/c1cc(Br)c(O)c(Br)c1`?
FBA Mtb inh: 2.5; Mtb hypoxia inh: -9.8; GDH-TPI counter: 44.2*; VHR inh abs: -6.4

How did CCOC(=O)c1ccc(NC(=O)CC2S/C(=N/N=C/c3c[nH]c4ccccc34)NC2=O)cc1 (configuration not stated) do in these assays?
FBA Mtb inh: -3.2; Mtb bLac sens: 6.2; GDH-TPI counter: 31.8*; VHR inh abs: -0.5

Results for COc1cc2c(cc1OC)C1=NC(=O)CN1C(SCc1ccccc1C)=N2 ?
FBA Mtb inh: 27.3*; Mtb bLac sens: -1.1; Mtb hypoxia inh: 13.2; GDH-TPI counter: 9.3; VHR inh abs: 39.5

What do the screens show for `COc1ccc(N(CC(=O)NN=Cc2cccnc2)S(=O)(=O)c2ccccc2)c(OC)c1`?
Mtb hypoxia inh: -8.5

What do the screens show for `CCCCC(=O)Nc1cccc(-c2cn3ccccc3n2)c1`?
FBA Mtb inh: 33.1*; Mtb bLac sens: 0.2; Mtb hypoxia inh: 2.9; GDH-TPI counter: 3.7; VHR inh abs: -2.4

What do the screens show for `Nc1cccc(-c2cn3cccnc3n2)c1`?
FBA Mtb inh: 6.3; Mtb bLac sens: -7.9; Mtb hypoxia inh: -5.3; GDH-TPI counter: 6.9; VHR inh abs: 15.2

Results for CCN(CC)c1ccc2cc(C(C)=O)c(=O)oc2c1 ?
FBA Mtb inh: -38.4; Mtb bLac sens: 13.8; GDH-TPI counter: 3.7; VHR inh abs: 27.7
